# Laboratory results as given in PubChem BioAssay (NCATS).
# Inconclusive results are not listed. A call without a number means that no potency is given here. Active and inactive are the calls of the source. Unless noted, the call rests on the fitted dose curve; in most records, active means well fitted curve in the direction sought with a large enough effect; inconclusive means small, poorly fitted or top-dose-only effect, or another doubt; inactive means no such curve, though single readings can be large; an effect the other way counts as inactive or inconclusive.
# Experiments:
# [1] = Cellular Toxicity (caspase-3) Hek293 (AID 664); settings: HEK293 caspase-3 activation; caspase-3 activation: at 92.2 µM (top of the series), DMSO = 0%, 100 µM tamoxifen = 100%;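 further: cells exposed to compound for 16 h at 37 °C before readout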
# Outline: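 Concentration-response qHTS: caspase 3/7 activation measured by luminescent aminoluciferin substrate cleavage after 16 h compound exposure of Hek 293 cells. AC50 from Hill equation, with DMSO as basal and 100 uM tamoxifen as 100%.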
# [2] = Cellular Toxicity (caspase-3) NIH 3T3 (AID 666); settings: NIH 3T3 caspase-3 activation, apoptosis/toxicity, 0% DMSO, 100% is 100 µM tamoxifen; series mostly up to 92.2 µM;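 further: caspase signal read after 16 h compound exposure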
# Outline: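 Caspase-Glo 3/7 luminescence reported caspase activation in 1000 NIH 3T3 cells/well after 16 h compound exposure at 37 C. DMSO set basal and 100 uM tamoxifen set 100% stimulation; concentration-response modeled with the Hill equation for AC50.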
# [3] = Cellular Toxicity (caspase-3) Renal Proximal Tubule (AID 667); settings: renal proximal tubule cells, primary cells freshly taken from rat, solvent-only wells 0%, staurosporine 100%; series mostly up to 91.7 µM;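 further: cells exposed to compound for 16 hours at 37 °C before detection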
# Outline: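 In qHTS format, rat primary proximal tubule cells seeded at 1000 per well are exposed to compounds for 16 hours at 37 °C. An increase in Caspase-Glo 3/7 luminescence indicates caspase activation.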
# [4] = target: Guanine nucleotide-binding protein G(i) subunit alpha-1 (Homo sapiens) (UniProt P63096); assay: qHTS Assay for Inhibitors of RGS12 GoLoco Motif Activity (Green Fluorophore) (AID 879); settings: Galphai1/FITC-RGS12 GoLoco peptide, fluorescence polarization; series mostly up to 57.1 µM;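 further: negative values mean loss of peptide binding seen as reduced polarization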
# Chain of Guanine nucleotide-binding protein G(i) subunit alpha-1 (Homo sapiens) (P63096 whole entry, looked up): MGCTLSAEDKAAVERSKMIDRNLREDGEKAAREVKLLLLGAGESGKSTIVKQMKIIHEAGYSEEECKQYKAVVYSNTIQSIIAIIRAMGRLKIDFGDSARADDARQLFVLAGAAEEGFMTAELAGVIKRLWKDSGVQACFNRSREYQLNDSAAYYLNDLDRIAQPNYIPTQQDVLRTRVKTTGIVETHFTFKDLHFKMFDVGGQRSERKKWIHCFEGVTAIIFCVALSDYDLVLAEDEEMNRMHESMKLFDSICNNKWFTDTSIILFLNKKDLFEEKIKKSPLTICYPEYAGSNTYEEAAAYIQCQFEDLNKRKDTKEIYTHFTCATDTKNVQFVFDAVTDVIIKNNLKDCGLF
# Outline: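 A drop in FITC polarization marked displacement of the FITC-tagged RGS12 GoLoco peptide (10 nM) from Gαi1 (50 nM). Compounds were incubated 10 min at room temperature in Tris pH 7.5 buffer containing 150 mM NaCl, 0.1 mM GDP and 0.05% NP40; unlabeled peptide titration served as control.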
# [5] = target: Cytochrome P450 2C9 (Homo sapiens) (UniProt P11712); assay: qHTS Assay for Inhibitors and Substrates of Cytochrome P450 2C9 (AID 883); settings: recombinant CYP2C9, luciferin-H luminescence, 60 min; series mostly up to 57.1 µM; further: nearly all actives have a fitted effect of over 60% in size
# Chain of Cytochrome P450 2C9 (Homo sapiens) (P11712 whole entry, looked up): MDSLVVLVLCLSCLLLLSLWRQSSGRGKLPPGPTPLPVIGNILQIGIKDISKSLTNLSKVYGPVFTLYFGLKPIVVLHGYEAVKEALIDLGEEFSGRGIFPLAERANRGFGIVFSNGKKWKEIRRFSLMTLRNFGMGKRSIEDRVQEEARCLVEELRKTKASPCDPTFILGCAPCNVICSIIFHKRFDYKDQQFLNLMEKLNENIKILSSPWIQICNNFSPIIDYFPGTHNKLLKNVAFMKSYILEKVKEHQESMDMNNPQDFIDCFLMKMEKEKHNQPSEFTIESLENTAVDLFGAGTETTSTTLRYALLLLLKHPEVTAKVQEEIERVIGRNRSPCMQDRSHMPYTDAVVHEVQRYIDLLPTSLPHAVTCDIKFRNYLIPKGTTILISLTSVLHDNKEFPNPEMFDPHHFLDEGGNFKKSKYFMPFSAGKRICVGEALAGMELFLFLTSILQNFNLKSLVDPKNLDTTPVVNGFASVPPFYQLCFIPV
# Outline: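 Luminescent read-out of deoxyluciferin hydroxylation, normalized to 57uM sulphaphenazole (AC100). Reaction: 10nM enzyme, 100uM Luciferin-H (equal to KM), 25mM KPO4, 10 min compound preincubation, then 60 min with NADPH regeneration, both at 37C.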
# [6] = target: Cytochrome P450 3A4 (Homo sapiens) (UniProt P08684); assay: qHTS Assay for Inhibitors and Substrates of Cytochrome P450 3A4 (AID 884); settings: recombinant CYP3A4, Luciferin-PPXE luminescence; series mostly up to 57.1 µM; further: nearly all actives have a fitted effect of over 50% in size
# Chain of Cytochrome P450 3A4 (Homo sapiens) (P08684 whole entry, looked up): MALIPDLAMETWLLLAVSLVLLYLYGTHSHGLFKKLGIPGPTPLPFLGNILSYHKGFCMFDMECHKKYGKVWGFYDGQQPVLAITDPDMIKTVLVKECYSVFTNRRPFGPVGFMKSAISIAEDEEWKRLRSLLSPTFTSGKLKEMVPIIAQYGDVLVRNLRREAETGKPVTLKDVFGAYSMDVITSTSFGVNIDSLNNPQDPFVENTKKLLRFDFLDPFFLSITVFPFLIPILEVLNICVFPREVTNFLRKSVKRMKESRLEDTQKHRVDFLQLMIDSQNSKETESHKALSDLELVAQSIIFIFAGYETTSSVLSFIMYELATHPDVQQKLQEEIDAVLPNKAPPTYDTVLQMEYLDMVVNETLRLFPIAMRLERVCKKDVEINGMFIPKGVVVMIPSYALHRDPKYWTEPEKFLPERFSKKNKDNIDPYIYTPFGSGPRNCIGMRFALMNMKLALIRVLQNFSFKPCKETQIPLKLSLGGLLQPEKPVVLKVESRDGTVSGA
# Outline: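 Luminescent readout of luciferin produced by CYP3A4 (20 nM) dealkylation of Luciferin-PPXE, 25 uM (its KM). NADPH-driven reaction ran 60 min at RT after 10 min compound preincubation; data scaled to 57 uM ketoconazole as 100% inhibition.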
# [7] = target: Cytochrome P450 2D6 (Homo sapiens) (UniProt P10635); assay: qHTS Assay for Inhibitors and Substrates of Cytochrome P450 2D6 (AID 891); settings: recombinant CYP2D6, luciferin-ME EGE luminescence; series mostly up to 57.1 µM;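 further: luciferin methyl ether substrate demethylated by CYP2D6 with NADPH regeneration; nearly all actives have a fitted effect of over 60% in size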
# Chain of Cytochrome P450 2D6 (Homo sapiens) (P10635 whole entry, looked up): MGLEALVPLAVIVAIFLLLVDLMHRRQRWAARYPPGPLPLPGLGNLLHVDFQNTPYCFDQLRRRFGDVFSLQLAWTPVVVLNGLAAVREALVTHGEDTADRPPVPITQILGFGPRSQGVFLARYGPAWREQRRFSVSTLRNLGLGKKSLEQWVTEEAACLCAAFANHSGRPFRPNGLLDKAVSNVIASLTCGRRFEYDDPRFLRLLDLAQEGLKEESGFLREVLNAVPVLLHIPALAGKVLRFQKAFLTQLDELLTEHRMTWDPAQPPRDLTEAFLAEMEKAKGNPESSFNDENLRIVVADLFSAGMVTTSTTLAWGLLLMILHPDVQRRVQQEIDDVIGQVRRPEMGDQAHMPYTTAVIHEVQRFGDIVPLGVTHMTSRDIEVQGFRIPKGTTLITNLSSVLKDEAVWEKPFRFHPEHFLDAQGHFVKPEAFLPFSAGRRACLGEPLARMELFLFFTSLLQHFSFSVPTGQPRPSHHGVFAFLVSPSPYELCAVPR
# Outline: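 Luminescent read-out of luciferin formed by 5 nM human CYP2D6 demethylating 30 uM Luciferin-ME EGE (Km level) over 60 min at room temperature after NADPH regeneration addition. Data normalized to full inhibition by 1.43 uM quinidine.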
# [8] = Cellular Toxicity (caspase-3) N2a (AID 665); settings: N2a cells, luminescence, normalized: DMSO 0%, 10 µM staurosporine 100%; series mostly up to 92.2 µM;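 further: compound exposure lasted 16 h at 37 °C before readout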
# Outline: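 Caspase-3/7 activation measured as luminescence from Caspase-Glo reagent (1 h, room temperature) after 16 h compound exposure of mouse N2a cells. AC50 values from Hill-equation concentration-response, scaled between DMSO and 10 uM staurosporine.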
# [9] = target: Cytochrome P450 3A4 (Homo sapiens) (UniProt P08684); assay: qHTS Assay for Activators of Cytochrome P450 3A4 (AID 885); settings: recombinant CYP3A4, Luciferin-PPXE luminescence, 60 min; series mostly up to 57.1 µM; further: nearly all actives have a fitted effect of over 65% in size
# Outline: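 Human CYP3A4 dealkylates Luciferin-PPXE to luciferin, which luciferase detection converts to light. Substrate was at its KM (25uM), buffer 200mM KPO4, reaction 60 min at RT.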
# [10] = qHTS Assay for Identification of Small Molecule Antagonists for NFkB Signaling Pathway (AID 895; active means well fitted inhibition curve with a large enough effect in the signal ratio, with a control signal flat, not every such curve was filed as active; the % refers to the signal ratio); settings: NFkB beta-lactamase reporter cells, FRET ratio 460/530, stimulated with 10 pM TNF alpha; series mostly up to 38.3 µM
# Outline: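 Beta-lactamase reporter read-out (460 and 530 nm emission ratio, 405 nm excitation, 2 hrs substrate loading RT) after 5 hr stimulation with 10 pM TNF alpha in compound-treated NFkB-bla ME-180 cells in low-serum medium.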
smiles,measurement,setting,value
Clc1ccc(C(c2ccccc2Cl)C(Cl)Cl)cc1 (stereo not given),caspase-3 activation,[1],133% (active)
same,outcome,[2],inactive
same,outcome,[3],inactive
same,Potency,[4],inactive
COC(=O)Nc1nc2ccc(C(=O)c3cccs3)cc2[nH]1,Potency,[4],inactive
same,Potency,[5],inactive
same,outcome,[6],inactive
same,Potency,[7],inactive
O=c1c(-c2ccc(O)cc2)coc2cc(O)cc(O)c12,Potency,[1],inactive
same,outcome,[8],inactive
same,outcome,[2],inactive
same,outcome,[3],inactive
same,Potency,[4],inactive
same,Potency,[5],inactive
same,Potency,[9],inactive
same,Potency,[7],inactive
CC(C)NCC(O)c1ccc(O)c(O)c1 (stereo not given),Potency,[1],inactive
same,outcome,[8],inactive
same,outcome,[2],inactive
same,outcome,[3],inactive
CCOC(=O)Nc1ccc(NCc2ccc(F)cc2)nc1N,Potency,[4],inactive
CCC1(c2ccccc2)C(=O)NCNC1=O,Potency,[1],inactive
same,outcome,[8],inactive
same,outcome,[2],inactive
same,outcome,[3],inactive
same,Potency,[4],inactive
same,Potency,[5],inactive
same,outcome,[6],inactive
same,Potency,[7],inactive
same,Potency,[10],inactive
CN(C)CCOC(c1ccccc1)c1ccccc1,Potency,[4],inactive
NC12CC3CC(CC(C3)C1)C2,Potency,[4],inactive
NCCc1cnc[nH]1,Potency,[4],inactive
Nc1ccn([C@H]2CC[C@@H](CO)O2)c(=O)n1,Potency,[1],inactive
same,outcome,[8],inactive
same,outcome,[2],inactive
same,outcome,[3],inactive
same,Potency,[4],inactive
same,outcome,[6],inactive
CCc1cccc2c3c([nH]c12)C(CC)(CC(=O)O)OCC3 (stereo not given),Potency,[4],inactive
Cn1c(=O)c2[nH]cnc2n(C)c1=O,Potency,[1],inactive
same,outcome,[8],inactive
same,outcome,[2],inactive
same,outcome,[3],inactive
same,Potency,[4],inactive
same,outcome,[6],inactive
same,Potency,[10],inactive
CNCCCC12CCC(c3ccccc31)c1ccccc12,Potency,[4],inactive
Cn1c(=O)c2c(ncn2C)n(C)c1=O,Potency,[1],inactive
same,outcome,[8],inactive
same,outcome,[2],inactive
same,outcome,[3],inactive
same,Potency,[4],inactive
same,Potency,[5],inactive
same,outcome,[6],inactive
same,Potency,[7],inactive
N[C@@H](Cc1c[nH]c2ccc(O)cc12)C(=O)O,Potency,[1],inactive
same,outcome,[8],inactive
same,outcome,[2],inactive
same,outcome,[3],inactive
same,Potency,[4],inactive
same,Potency,[5],inactive
same,Potency,[9],inactive
same,Potency,[7],inactive
CC[N+](CC)(CC)CCOc1cccc(OCC[N+](CC)(CC)CC)c1OCC[N+](CC)(CC)CC,Potency,[4],inactive
CN(C)C(=O)C(CCN1CCC(O)(c2ccc(Cl)cc2)CC1)(c1ccccc1)c1ccccc1,Potency,[4],inactive
COc1ccc(CCN(C)CCCC(C#N)(c2ccc(OC)c(OC)c2)C(C)C)cc1OC (stereo not given),Potency,[1],inactive
same,outcome,[8],inactive
same,outcome,[2],inactive
same,outcome,[3],inactive
COc1cc2c(c(OC)c1OC)-c1ccc(OC)c(=O)cc1[C@@H](NC(C)=O)CC2,Potency,[1],inactive
same,outcome,[8],inactive
same,outcome,[2],inactive
same,outcome,[3],inactive
same,Potency,[4],inactive
same,Potency,[10],inactive
CN1CCN(C2=Nc3cc(Cl)ccc3Nc3ccccc32)CC1,Potency,[4],inactive
O=C(CCCN1CCC(O)(c2ccc(Cl)cc2)CC1)c1ccc(F)cc1,Potency,[4],inactive
NC(=O)NO,Potency,[4],inactive
Cc1cn([C@H]2C[C@H](N=[N+]=[N-])[C@@H](CO)O2)c(=O)[nH]c1=O,Potency,[1],inactive
same,outcome,[8],inactive
same,outcome,[2],inactive
same,outcome,[3],inactive
NS(=O)(=O)c1cc2c(cc1Cl)NCNS2(=O)=O,Potency,[1],inactive
same,outcome,[8],inactive
same,outcome,[2],inactive
same,outcome,[3],inactive
same,Potency,[4],inactive
Cc1ccc(-c2cc(C(F)(F)F)nn2-c2ccc(S(N)(=O)=O)cc2)cc1,Potency,[1],inactive
same,outcome,[8],inactive
same,outcome,[2],inactive
same,outcome,[3],inactive
Cc1cn([C@H]2C=C[C@@H](CO)O2)c(=O)[nH]c1=O,Potency,[1],inactive
same,outcome,[8],inactive
same,outcome,[2],inactive
same,outcome,[3],inactive
same,Potency,[4],inactive
same,outcome,[6],inactive
COc1ccc2c(c1)c(CC(=O)O)c(C)n2C(=O)c1ccc(Cl)cc1,Potency,[1],inactive
same,outcome,[8],inactive
same,outcome,[2],inactive
same,outcome,[3],inactive
same,Potency,[4],inactive
same,outcome,[6],inactive
same,Potency,[7],inactive
NCCS(=O)(=O)O,Potency,[1],inactive
same,outcome,[8],inactive
same,outcome,[2],inactive
same,outcome,[3],inactive
same,Potency,[4],inactive
Cc1cnc(C(=O)NCCc2ccc(S(=O)(=O)NC(=O)NC3CCCCC3)cc2)cn1,Potency,[4],inactive
O=C(c1ccc(F)cc1)C1CCN(CCn2c(=O)[nH]c3ccccc3c2=O)CC1,Potency,[4],inactive
CC(C)C(=O)Nc1ccc([N+](=O)[O-])c(C(F)(F)F)c1,Potency,[1],inactive
same,outcome,[8],inactive
same,outcome,[2],inactive
same,outcome,[3],inactive
same,Potency,[4],inactive
same,Potency,[9],inactive
same,Potency,[7],inactive
OCCN1CCN(CCCN2c3ccccc3Sc3ccc(C(F)(F)F)cc32)CC1,Potency,[4],inactive
O=c1[nH]cc(F)c(=O)[nH]1,Potency,[1],inactive
same,outcome,[8],inactive
same,outcome,[2],inactive
same,outcome,[3],inactive
same,Potency,[4],inactive
same,Potency,[5],inactive
same,outcome,[6],inactive
same,Potency,[7],inactive
Cc1ccc(C(=O)Nc2ccc(S(=O)(=O)O)c3cc(S(=O)(=O)O)cc(S(=O)(=O)O)c23)cc1NC(=O)c1cccc(NC(=O)Nc2cccc(C(=O)Nc3cc(C(=O)Nc4ccc(S(=O)(=O)O)c5cc(S(=O)(=O)O)cc(S(=O)(=O)O)c45)ccc3C)c2)c1,Potency,[4],inactive
COc1ccc2[nH]cc(CCNC(C)=O)c2c1,Potency,[1],inactive
same,outcome,[8],inactive
same,outcome,[2],inactive
same,outcome,[3],inactive
same,Potency,[4],inactive
same,Potency,[10],inactive
